In PubChem BioAssay AID602124 (The Scripps Research Institute Molecular Screening Center, 2011):
Among all 1,300 compounds or so, about 630 (48%) were called active. Rule as the data show it: active = inhibition above about 6.5%; inactive = the rest. So high a share suggests a set chosen from earlier hits. This excerpt belongs to a sample that is enriched for actives.

Each compound was assayed against Tyrosine-protein kinase ABL1 (Homo sapiens) + Ras and Rab interactor 1 (Homo sapiens) (UniProt P00519+Q13671) (assay: Rin1-Abl binding inhibitor retest, confirmation, biochemical, TR-FRET (AID 602124)). Settings: purified proteins, at 7.35 µM, stronger effect = higher value.
Chain of Tyrosine-protein kinase ABL1 (Homo sapiens) + Ras and Rab interactor 1 (Homo sapiens) (P00519 whole entry, looked up): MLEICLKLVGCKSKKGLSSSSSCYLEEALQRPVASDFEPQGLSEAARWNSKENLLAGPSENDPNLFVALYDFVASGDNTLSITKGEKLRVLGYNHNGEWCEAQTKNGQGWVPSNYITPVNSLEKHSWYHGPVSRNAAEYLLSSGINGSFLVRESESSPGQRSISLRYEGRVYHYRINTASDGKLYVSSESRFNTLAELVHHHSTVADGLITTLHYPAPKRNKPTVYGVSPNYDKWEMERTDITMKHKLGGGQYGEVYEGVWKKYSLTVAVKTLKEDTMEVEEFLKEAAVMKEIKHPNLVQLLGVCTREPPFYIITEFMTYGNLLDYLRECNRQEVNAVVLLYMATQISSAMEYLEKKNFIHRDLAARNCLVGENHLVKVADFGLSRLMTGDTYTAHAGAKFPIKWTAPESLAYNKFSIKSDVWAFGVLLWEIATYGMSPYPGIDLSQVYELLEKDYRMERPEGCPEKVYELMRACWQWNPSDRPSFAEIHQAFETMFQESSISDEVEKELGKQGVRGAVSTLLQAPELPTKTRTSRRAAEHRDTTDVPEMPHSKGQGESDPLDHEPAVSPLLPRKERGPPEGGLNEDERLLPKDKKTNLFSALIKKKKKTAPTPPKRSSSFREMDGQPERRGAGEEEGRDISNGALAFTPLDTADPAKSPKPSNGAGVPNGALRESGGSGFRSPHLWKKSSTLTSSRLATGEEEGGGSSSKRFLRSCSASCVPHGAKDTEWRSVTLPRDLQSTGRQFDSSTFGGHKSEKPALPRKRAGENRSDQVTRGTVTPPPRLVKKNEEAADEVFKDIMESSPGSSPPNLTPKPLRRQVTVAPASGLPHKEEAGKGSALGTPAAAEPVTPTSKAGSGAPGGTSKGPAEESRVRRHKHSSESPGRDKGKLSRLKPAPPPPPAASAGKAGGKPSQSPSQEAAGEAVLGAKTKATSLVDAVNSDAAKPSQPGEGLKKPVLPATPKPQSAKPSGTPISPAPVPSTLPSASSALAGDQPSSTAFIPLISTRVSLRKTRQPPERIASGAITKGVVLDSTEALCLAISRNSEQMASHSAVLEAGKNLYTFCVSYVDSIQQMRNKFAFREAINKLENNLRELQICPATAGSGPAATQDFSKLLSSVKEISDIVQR
Chain of Tyrosine-protein kinase ABL1 (Homo sapiens) + Ras and Rab interactor 1 (Homo sapiens) (Q13671 whole entry, looked up): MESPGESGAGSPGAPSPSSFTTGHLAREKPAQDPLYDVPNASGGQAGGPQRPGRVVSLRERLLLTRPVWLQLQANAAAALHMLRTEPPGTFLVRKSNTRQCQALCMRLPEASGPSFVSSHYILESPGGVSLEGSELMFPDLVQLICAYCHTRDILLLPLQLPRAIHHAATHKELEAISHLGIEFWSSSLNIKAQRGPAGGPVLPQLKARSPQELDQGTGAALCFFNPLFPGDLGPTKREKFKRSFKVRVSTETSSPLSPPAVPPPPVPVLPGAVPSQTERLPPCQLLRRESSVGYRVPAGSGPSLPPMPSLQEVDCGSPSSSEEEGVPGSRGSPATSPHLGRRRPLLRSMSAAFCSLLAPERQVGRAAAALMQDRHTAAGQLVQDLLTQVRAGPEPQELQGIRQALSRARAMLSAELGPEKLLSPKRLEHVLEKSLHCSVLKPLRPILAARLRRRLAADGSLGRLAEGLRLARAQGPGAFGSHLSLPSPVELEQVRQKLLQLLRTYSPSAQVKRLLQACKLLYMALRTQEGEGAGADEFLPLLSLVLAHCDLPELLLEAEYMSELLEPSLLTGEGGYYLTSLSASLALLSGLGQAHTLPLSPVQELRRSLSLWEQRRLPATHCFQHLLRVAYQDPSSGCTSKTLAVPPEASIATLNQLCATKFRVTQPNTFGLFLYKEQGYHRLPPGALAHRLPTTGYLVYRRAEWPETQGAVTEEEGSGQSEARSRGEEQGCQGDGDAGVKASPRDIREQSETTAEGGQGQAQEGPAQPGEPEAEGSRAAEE

**Q.** Which inhibition does the source give for `CSCCC(c1nnnn1C(C)(C)C)N1CCC(n2c(=O)[nH]c3ccccc32)CC1` (stereo unspecified) here?
**A.** 16.5% (active)
